# Experimental data as given in article PMC7826789 (International Journal of Molecular Sciences, 2021).
# Tested on: ULK3
# Conditions: Compound Concentration (nM):1000
# 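Further: KINOMEscan scanMAX binding as percent activity remaining versus control; lower means stronger binding.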
row,Structure (SMILES),Percent Control [%]
1,C[C@@H](Oc1cc(-n2cnc3ccc(OC4CCN(C)CC4)cc32)sc1C(N)=O)c1ccccc1Cl [GSK579289A],100
2,COC(=O)Nc1nc2ccc(Oc3ccc(NC(=O)Nc4cc(C(F)(F)F)ccc4F)cc3)cc2s1.Cl [GW693917A],78
3,O=C1Nc2ccc(C(=O)c3ccco3)cc2C1=Cc1cc(Cl)c(O)c(Cl)c1 [GW406108X],60
4,Cl.O=S1CCN(Cc2ccc(-c3ccc4ncnc(Nc5ccc(OCc6ccccc6)c(F)c5)c4c3)o2)CC1 [GW576924A],94
5,CC1=C(C(=O)Nc2ccc3[nH]ncc3c2)C(c2ccc(Cl)c(Cl)c2)CC(=O)N1 (centres unmarked) [GSK299115A],87
6,O=C(Nc1n[nH]c2nc(-c3ccc(O)cc3)c(Br)cc12)C1CC1 [SB-725317],100
7,COc1ccc2cc(-c3c(-c4ccncc4)nc(-c4ccc(S(C)(=O)=O)cc4C)n3C)ccc2c1 [SB-633825],73
8,COc1cc2ncnc(Nc3ccc4c(cnn4Cc4ccccc4)c3)c2cc1OC.Cl [GW282449A],100
9,Cl.c1ccc(Cc2nc3ccc(Nc4ncnc5ccccc45)cc3[nH]2)cc1 [GR269666A],93
10,NS(=O)(=O)c1ccc(N/N=C2\C(=O)Nc3ccc(-c4cnco4)cc32)cc1 [GW276655],40
11,COc1ccc2[nH]c3c4[nH]c5ccc(OC)cc5c4c4c(c3c2c1)C(=O)NC4=O [GW296115X],43
12,CCc1ccc(Oc2nccc(-c3c(-c4ccc(F)cc4)ncn3C3CCNCC3)n2)cc1 [SB-242719],92
13,CC1=C(C(=O)Nc2ccc3[nH]ncc3c2)C(c2ccc3ccccc3c2)CC(=O)N1 (centres unmarked) [GSK270822A],93
14,NS(=O)(=O)c1ccc(Nc2ncc(-c3ccccc3)o2)cc1 [GW572399X],88
15,C/C(Nc1ccc(S(N)(=O)=O)cc1)=C1/C(=O)Nc2ccccc21 [GW335962X],83

# Tested on: T1, VEGFR2
# T1 construct: gene KDR
# Conditions: Compound Concentration (nM):1000
row,Structure (SMILES),Percent Control [%]
1,COc1cc(N2CCN(C(C)C)CC2)ccc1Nc1nc(Nc2ccc(F)cc2C(=O)NC[C@@H](O)CO)c2cc[nH]c2n1 [GSK1392956A],100
2,Nc1ncnc2occ(-c3ccc(NC(=O)Nc4cc(C(F)(F)F)ccc4F)cc3)c12 [GW770249X],0.9
3,NS(=O)(=O)c1ccc(N/N=C2\C(=O)Nc3ccc(C(=O)NCc4ccncc4)cc32)cc1 [GW300657X],84
4,COc1cccc(-c2c[nH]c3c(N/N=C/c4ccncc4)ncnc23)c1 [GW814408X],61
5,COc1ccc2c(-c3ccnc(Nc4cccc(OC(F)(F)F)c4)n3)cnn2n1 [GW810372X],73
6,CCS(=O)(=O)c1ccc(OC)c(Nc2ncc(-c3cccc(OC)c3)o2)c1 [GW580509X],23
7,Cl.O=C(Nc1ccc(Oc2ccc3[nH]c(NC(=O)c4ccco4)nc3c2)cc1)Nc1cc(C(F)(F)F)ccc1F [GW683134A],20
8,CCn1c(-c2nonc2N)nc2c(C#CC(C)(C)O)nc(OCCNC)cc21.Cl [GSK949675],83
9,COc1cccc(-n2ncc3c(N/N=C/c4ccncc4)ncnc32)c1 [GW784752X],75
10,COc1ccccc1-c1cc(/C=C2\C(=O)Nc3ncc(Br)cc32)cc(Br)c1O [GW442130X],100
11,Cl.O=C(O[C@H]1CN[C@H](C#Cc2cc3ncnc(Nc4ccc5c(cnn5Cc5ccccc5)c4)c3s2)C1)N1CCOCC1 [GSK200398A],89
12,COc1cc2ncn(-c3cc(O[C@H](C)c4ccccc4Cl)c(C(N)=O)s3)c2cc1OC [GSK237701A],33
13,Cl.O=C(Nc1ccc(Oc2ccc3[nH]c(NC(=O)c4ccccc4)nc3c2)cc1)Nc1cc(C(F)(F)F)ccc1F [GW709042A],49
14,NS(=O)(=O)c1ccc(N/N=C2\C(=O)Nc3ccc(C(=O)NCCc4c[nH]cn4)cc32)cc1 [GW300660X],79
15,CN1CCN(C(=O)c2ccc(NC(=O)Nc3ccc(N(C)c4ccnc(Nc5ccc(CS(C)(=O)=O)cc5)n4)cc3)cc2)CC1.Cl [GW830263A],1.1
16,CN(C)CCNC(=O)Nc1ccc(N(C)c2ccnc(Nc3ccc(CS(C)(=O)=O)cc3)n2)cc1.Cl [GW830900A],21
17,COc1cc(C)c(N(C)C(=O)CN(C)C)cc1Nc1nc(Nc2cccc(F)c2C(N)=O)c2cc[nH]c2n1 [GSK2219385],100
